Results taken from PMC4336329 (PLoS ONE, 2015).
About 14,000 (4.5%) of roughly 310,000 compounds showed an effect of 50% or more. Effects have a minus sign here. Only a selection was taken, and strong results are over-represented in it overall.

The molecules below were run against human ether-à-go-go-related gene (hERG) potassium channel (human, UniProt Q12809) (assay: primary screen, population patch clamp on CHO cells stably expressing hERG; higher = less effect of the substance).
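Also: peak tail current of the secondary pulse compared with the same well before compound.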

human ether-à-go-go-related gene (hERG) potassium channel, sequence (Q12809 whole entry, looked up): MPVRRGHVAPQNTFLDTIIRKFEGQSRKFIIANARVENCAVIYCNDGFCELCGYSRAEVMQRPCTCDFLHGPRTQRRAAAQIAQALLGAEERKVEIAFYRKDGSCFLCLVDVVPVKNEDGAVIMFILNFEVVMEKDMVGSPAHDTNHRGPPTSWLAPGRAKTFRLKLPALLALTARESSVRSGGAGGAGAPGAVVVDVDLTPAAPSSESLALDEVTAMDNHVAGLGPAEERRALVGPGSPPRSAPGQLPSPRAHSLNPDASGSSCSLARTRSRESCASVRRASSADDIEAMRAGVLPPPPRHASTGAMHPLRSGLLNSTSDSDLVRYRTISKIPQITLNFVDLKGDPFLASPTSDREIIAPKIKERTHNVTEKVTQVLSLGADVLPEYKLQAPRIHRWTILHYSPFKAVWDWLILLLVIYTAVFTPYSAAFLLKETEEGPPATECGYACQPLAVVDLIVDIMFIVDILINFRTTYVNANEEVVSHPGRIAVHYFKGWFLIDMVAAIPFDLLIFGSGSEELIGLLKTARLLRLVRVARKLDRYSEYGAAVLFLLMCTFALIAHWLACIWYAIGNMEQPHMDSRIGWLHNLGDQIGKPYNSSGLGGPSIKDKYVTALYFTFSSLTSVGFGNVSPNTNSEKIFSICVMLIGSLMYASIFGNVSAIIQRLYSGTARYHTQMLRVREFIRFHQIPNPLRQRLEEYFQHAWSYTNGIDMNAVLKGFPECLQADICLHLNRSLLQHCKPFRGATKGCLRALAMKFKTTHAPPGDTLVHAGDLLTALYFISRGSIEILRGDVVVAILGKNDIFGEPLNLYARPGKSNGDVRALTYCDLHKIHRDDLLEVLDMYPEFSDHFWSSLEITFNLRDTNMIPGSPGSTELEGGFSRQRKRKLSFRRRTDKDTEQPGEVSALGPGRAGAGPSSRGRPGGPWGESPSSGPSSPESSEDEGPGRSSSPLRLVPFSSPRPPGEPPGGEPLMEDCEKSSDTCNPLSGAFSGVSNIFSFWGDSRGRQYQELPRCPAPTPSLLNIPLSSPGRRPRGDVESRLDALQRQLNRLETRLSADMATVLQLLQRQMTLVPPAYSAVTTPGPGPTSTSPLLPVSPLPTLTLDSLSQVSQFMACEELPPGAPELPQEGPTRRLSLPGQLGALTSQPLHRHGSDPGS

Point of comparison: `CCC1CCCCN1Cc1nc(Cc2ccccc2Cl)no1` (stereo not shown), “hERG current change (%, negative = inhibition) at 10uM” value -10.4%. Against it:
- COc1ccc(C(=O)c2nc3ccccc3n2C(C)C)cc1OC — lower, -16.5%
- CC(C)c1ccc(NNC(=O)C2CCC2)cc1 — higher, 3.84%
- COc1cc2c(cc1OC)CN(CCOc1ccc(Br)cc1)CC2 — lower, -68.8%
- Brc1cccc(OCCN2CCc3ccccc3C2)c1.Cl — higher, -5.84%
- COc1ccc(C(=O)CCN2CCC(C)CC2)cc1.Cl — lower, -30%
- COc1ccc(C(=O)CCN2CCc3cc(OC)c(OC)cc3C2)cc1.Cl — lower, -69.1%
- COc1ccc(S(=O)(=O)N2CCN(CCOc3ccc(Br)cc3)CC2)cc1OC — lower, -12.8%
- COc1cc2c(cc1OC)CN(C(=O)CCNS(=O)(=O)c1ccc(Br)cc1)CC2 — lower, -36.8%
- COc1cc2c(cc1OC)CN(Cc1cc(OC)c(O)c(OC)c1)CC2 — lower, -14%
- COc1ccc(CC(=O)N2CCc3cc(OC)c(OC)cc3C2)cc1 — higher, -6.59%
- COc1cc2c(cc1OC)CN(CCC(=O)c1ccc(Br)cc1)CC2 — lower, -66.9%
- COc1ccc(C(=O)NC(=S)Nc2cccc3nc(C)ccc23)cc1OC — higher, 8.45%
- Cc1nnc(NC(=O)CN2CCN(Cc3c(Cl)cccc3Cl)CC2)s1 — higher, 9.97%
- COC(=O)c1c(NC(=O)CS(=O)(=O)c2ccccc2)sc(C)c1C — lower, -21.6%
- CNC(=O)C1CCN(S(=O)(=O)c2c(C)noc2/C=C/c2cccc(C)c2)CC1 — higher, 10.2%
- COc1ccccc1NC(=O)c1ccc2c(c1)C(=O)N(c1ccccc1OC)C2=O — higher, 5.55%
- CC(C)c1ccccc1NS(=O)(=O)c1cccs1 — higher, 17.8%
- CNCC[C@H](Oc1cccc2ccccc12)c1cccs1.Cl — lower, -36%
- CNCCC(Oc1ccccc1OC)c1ccccc1.Cl (stereo not shown) — lower, -53.5%
- CNCC[C@H](Oc1cccc2ccccc12)c1cccs1 — lower, -37.8%
- CCS(=O)(=O)c1ccc2oc(Nc3cccc(OC)c3)nc2c1 — higher, 9.78%
- Cc1ccc(NC(=O)CCCn2nc(C)c3c(C)n(-c4ccccc4)nc3c2=O)cc1C — higher, 24.6%
- COc1cc(Cc2ccc(N)c(OC)c2)ccc1N — higher, 11.1%
- COc1ccc(Cc2ccc(OC)c(N)c2)cc1N — lower, -52.6%
- COc1ccc(OC)c(N)c1.Cl — higher, 20.5%
- Cc1cccc(N2CC(C)Cn3c2nc2c3c(=O)[nH]c(=O)n2C)c1 (stereo not shown) — higher, -0.757%
- COCCCNC(=O)CCSc1ccc(Cl)cc1 — higher, -8.9%
- COCCNCCCCSc1ccc(Cl)cc1 — lower, -50.8%
- COCCCNCCCCSc1ccc(Cl)cc1 — lower, -37.9%
- O=C1CCCC2=C1C(c1ccccc1)C1C(=O)c3ccccc3C1=N2 (stereo not shown) — higher, 6.16%
- CC(=O)Nc1ccc(C(=O)N2CCN(S(=O)(=O)c3ccc4c(c3)OCCCO4)CC2)cc1 — higher, 5.45%
- Cc1cc(C(=O)Nc2ccc(S(=O)(=O)N3CCCC3)cc2)no1 — higher, 23.6%
- CCC(=O)N1CCN(c2ccc(NC(=S)NC(=O)c3cccc([N+](=O)[O-])c3)cc2)CC1 — higher, 2.13%
- COc1ccc(C(=O)Nc2cc([N+](=O)[O-])ccc2N2CCN(C)CC2)cc1 — lower, -30.3%
- CCC(=O)N1CCN(c2ccccc2NC(=O)c2ccc(-c3cccc([N+](=O)[O-])c3)o2)CC1 — lower, -34.1%
- CN1CCN(c2ccc(S(=O)(=O)N3CCCCC3)cc2NC(=O)c2ccc(C#N)cc2)CC1 — lower, -41.7%
- O=C(NC(=S)Nc1ccccc1N1CCCCC1)c1ccc(-c2cccc([N+](=O)[O-])c2)o1 — higher, 4.88%
- CN1CCN(c2ccc(S(=O)(=O)N3CCCCC3)cc2NC(=O)c2cccc([N+](=O)[O-])c2)CC1 — lower, -65.8%
- COc1cccc(C(=O)Nc2cc([N+](=O)[O-])ccc2N2CCN(C)CC2)c1 — lower, -71.7%
- CCC(=O)N1CCN(c2ccccc2NC(=S)NC(=O)c2cccc([N+](=O)[O-])c2)CC1 — lower, -69.9%
- O=C(NC(=S)Nc1ccccc1N1CCOCC1)c1cccc([N+](=O)[O-])c1 — higher, 17.6%
- COc1ccc(C(=O)Nc2cc([N+](=O)[O-])ccc2N2CCCC2)cc1 — higher, -1.57%
- CN1CCN(c2ccc(S(=O)(=O)N3CCCCC3)cc2NC(=O)c2ccc3ccccc3c2)CC1 — lower, -40.4%
- CC(=O)N1CCN(c2ccccc2NC(=O)c2ccc(-c3cccc([N+](=O)[O-])c3)o2)CC1 — lower, -75.4%
- COCCNC(=O)[C@@]1(Cc2ccccc2)C=C[C@@H](C)N1C(C)=O — higher, 11.5%
- CC(C)N(Cc1ccco1)/N=C/c1c(O)n(Cc2ccccc2)c(=O)[nH]c1=O — higher, 8.85%
- Cc1nccn1CCOc1ccc(Cl)cc1.O=C(O)C(=O)O — lower, -38.4%
- COc1ccc2c(Cl)c(C(N)=O)sc2c1 — higher, 1.91%
- Nc1ccc(NC(=O)c2ccco2)c(Cl)c1 — higher, 12.9%
- Cc1cc(=O)cc(C)n1-c1ccc(Br)cc1 — higher, 12.1%
- CCN(CC)CCn1c(-c2ccc(C)cc2)nc(=S)c2c1CC(C)(C)OC2 — higher, -0.55%
- Clc1ccccc1-c1ccc(/C=N/n2cnnc2)o1 — lower, -24.1%
- CCc1nc(SCC(=O)Nc2cccc3ccccc23)[nH]c(=O)c1C — higher, 8.16%
- COC(=O)c1ccc(C(=O)OC)c(NC(=S)N2CCC(N3CCCCC3)CC2)c1 — lower, -15%
- COc1cc(NS(C)(=O)=O)c(OC)cc1NC(=O)c1ccccc1 — higher, -9.96%
- CN1CCN(c2ccc(NC(=O)c3ccc(-c4cccc([N+](=O)[O-])c4)o3)cc2)CC1 — higher, 5.35%
- O=C(Nc1ccccc1N1CCOCC1)c1cccc([N+](=O)[O-])c1 — lower, -17.7%
- O=C(Nc1ccccc1N1CCCCC1)c1cccc([N+](=O)[O-])c1 — higher, 9.03%
- CN1CCN(c2ccccc2NC(=O)c2ccc(-c3cccc([N+](=O)[O-])c3)o2)CC1 — lower, -51.8%
- CN1CCN(c2ccccc2NC(=O)c2cccc([N+](=O)[O-])c2)CC1 — lower, -80.1%
- O=C(NC(=S)Nc1ccccc1N1CCCC1)c1ccc(-c2cccc([N+](=O)[O-])c2)o1 — lower, -26.7%
- N#Cc1ccsc1NC(=O)c1ccc(Cl)c([N+](=O)[O-])c1 — higher, 21%
- O=C(NC1CCS(=O)(=O)C1)c1cccc(S(=O)(=O)N2CCCCCC2)c1 (stereo not shown) — higher, 1.79%
- OCCCC1CCCCN1Cc1nc(Cc2ccccc2Cl)no1 (stereo not shown) — lower, -78.9%
- NC(=O)[C@@H]1CCCN1Cc1nc(Cc2ccccc2Cl)no1 — higher, 14.5%
- CNC(=O)C1CCN(S(=O)(=O)c2c(C)noc2/C=C/c2ccccc2F)CC1 — higher, 11.4%
- Cc1noc(/C=C/c2ccccc2F)c1S(=O)(=O)N1CCC(C(=O)N2CCN(C)CC2)CC1 — lower, -19.5%
- Cc1noc(C)c1S(=O)(=O)N1CCCN(C(=O)/C=C/c2ccccc2F)CC1 — lower, -70.9%
- COc1ccc(N2CCN(C(c3cccs3)C(C)NS(C)(=O)=O)CC2)cc1 (stereo not shown) — higher, 7.84%
- CN1C(=O)c2ccccc2C(C(=O)O)C1c1cccc(F)c1 (stereo not shown) — higher, 0.483%
- CCOc1ccccc1N(C)C(=O)c1sc2ncn(CC(=O)N3CCCCC3C)c(=O)c2c1C (stereo not shown) — higher, 6.44%
- CCOC(=O)CCSc1nc2c(c(C(F)(F)F)c1C#N)CCC2 — higher, 3.58%
- O=C(c1ccccc1OCc1ccccc1Br)N1CCN(c2ncccn2)CC1 — lower, -37.2%
- O=C(C[n+]1cccc2ccccc21)c1ccc(Br)cc1.[Br-] — lower, -45.1%
- Fc1cccc(Cc2noc(CN3CCSCC3)n2)c1 — higher, 29.1%
- Cc1ccccc1N1CCN(Cc2nc(Cc3ccccc3)no2)CC1 — higher, 9.18%
- Fc1cccc(Cc2noc(CN3CCN(C4CCc5ccccc5C4)CC3)n2)c1 (stereo not shown) — lower, -78.6%
- c1ccc(Cc2noc(CN3CCC(CN4CCOCC4)CC3)n2)cc1 — higher, 4.64%
- O=C(c1ccco1)N1CCCN(Cc2nc(Cc3ccccc3)no2)CC1 — lower, -25.8%
- Cc1cccnc1CN1CCN(Cc2nc(Cc3cccc(F)c3)no2)CC1 — lower, -29.5%
- Fc1cccc(Cc2noc(CN3CCOCC3)n2)c1 — higher, 11.4%
- CN1CCN(Cc2nc(Cc3cccc(F)c3)no2)CC1c1ccccc1 (stereo not shown) — lower, -18.2%
- c1ccc(Cc2noc(CN3CCCN(C4Cc5ccccc5C4)CC3)n2)cc1 — lower, -80%
- c1ccc(Cc2noc(CN3CCN(C4CCc5ccccc5C4)CC3)n2)cc1 (stereo not shown) — lower, -81.2%
- Fc1cccc(Cc2noc(CN3CCCN(C4Cc5ccccc5C4)CC3)n2)c1 — lower, -86.5%
- O=C(c1ccco1)N1CCN(Cc2nc(Cc3ccccc3)no2)CC1 — higher, -8.87%
- Cc1ccc(CN2CCNC(=O)C2CC(=O)NCC(F)(F)F)o1 (stereo not shown) — higher, 14.1%
